Results filed as inconclusive are left out. Where a call stands in place of a potency, no number is given. A structure can be active in one record and inactive in another. Calls of active or inactive are those of the source. Calls follow the shape of the full dose curve.
Test: p53 small molecule agonists, cell-based qHTS assay with human liver microsomes: qHTS cell viability counter screen (AID 1963579)
Conditions: p53RE-bla HCT-116 viability, ATP luminescence, 16 h, HLM; series mostly up to 66 µM
In short: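 In this multiplexed counter screen, the reporter plates were subsequently treated with CellTiter-Glo so that cell viability, reflected by luminescence, could be recorded for p53RE-bla cells dosed 16 h with compounds under microsomal activation (HLM and NADPH).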
Also: nearly all actives have a fitted effect of over 45% in size.

Structure (SMILES)	activity change, negative = cytotoxicity	Potency
Nc1c(NC/C=C\COc2cc(CN3CCCCC3)ccn2)c(=O)c1=O	5.4% [at 13.5 µM] (inactive)	
O=S(=O)(O)c1ccc2cc(O)c(S(=O)(=O)O)cc2c1		inactive
COCCOCCOCCOCCOC		inactive
COCCOCCOCCOCCOCCO		inactive
CCCO		inactive
O=[N+]([O-])c1ccc(Oc2ccc([N+](=O)[O-])cc2)cc1		inactive
CC[N+](C)(C)c1cccc(O)c1		inactive
CCCCCCCN		inactive
CS(C)(=O)=O		inactive
O=c1[nH]c(=O)c2cn[nH]c2[nH]1		inactive
CCC(COC(=O)CCS)(COC(=O)CCS)COC(=O)CCS		inactive
CC(C)N=C(N)/N=C(\N)Nc1ccc(Cl)cc1		inactive
CC(C)(C)c1ccc(O)c(C(C)(C)C)c1		inactive
CCCCCCCC(=O)N(C)C		inactive
CCCCC(C)C(=O)O (stereo not drawn)		inactive
CCO[Si](CCCN=C=O)(OCC)OCC		inactive
CCCCCCCCO[C@@H]1O[C@H](CO)[C@@H](O)[C@H](O)[C@H]1O		inactive
Cc1ccc(N=Nc2c(O)ccc3ccccc23)c(C)c1		inactive
CCCOCCO		inactive
COc1ccc(N=[N+]([O-])c2ccc(OC)cc2)cc1		inactive

Structure (SMILES)	activity change, negative = cytotoxicity	Potency
Cc1cc(N)n(-c2ccccc2)n1		inactive
O=C1OC(=O)c2ccccc21		inactive
OC[C@H]1O[C@H](O[C@H]2O[C@H](CO)[C@@H](O)[C@H](O)[C@H]2O)[C@H](O)[C@@H](O)[C@@H]1O		inactive
CCSC(=O)N(CC)CC		inactive
CCCCC(=O)N(C)C		inactive
CC(=O)NC(Cc1ccccc1)C(=O)O (stereo not drawn)		inactive
C=C(C)C(=O)NCCC[N+](C)(C)C		inactive
CCCC(C)CCC(C)=O (stereo not drawn)		inactive
C/C=C/C(=O)C1=C(C)C=CCC1(C)C		inactive
NS(=O)(=O)c1ccccc1OC(F)(F)F		inactive
CC(=O)Oc1ccccc1C(=O)Nc1ncc([N+](=O)[O-])s1		inactive
C1CN(CCOCCN2CCOCC2)CCO1		inactive
CC(=O)CC/C=C(\C)CC/C=C(\C)CC/C=C(\C)CCC=C(C)C		inactive
C=CCOCC(O)CO (stereo not drawn)		inactive
CC(CCC(=O)O)C(=O)O (stereo not drawn)		inactive
CCOC(C)(C)C		inactive
O=Cc1cccc([N+](=O)[O-])c1		inactive
CC(C)CC(O)Cc1ccccc1 (stereo not drawn)		inactive
CC(=O)OCCN(CCOC(C)=O)c1ccc(N=Nc2ccc([N+](=O)[O-])cc2C#N)cc1		inactive

Test: p53 small molecule agonists, cell-based qHTS assay with rat liver microsomes: qHTS cell viability counter screen (AID 1963580); also: potency is read from the fitted curve at half-maximal effect
Conditions: p53RE-bla HCT-116 + rat microsomes, ATP viability, 16 h; series mostly up to 66 µM
In short: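 Cytotoxicity counter screen: intracellular ATP read by CellTiter-Glo luminescence in the p53 reporter wells. HCT-116 p53RE-bla cells were treated for 16 h at 37 C alongside rat liver microsomes and NADPH, each 0.5 mg/mL final.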

Structure (SMILES)	activity change, negative = cytotoxicity	Potency
Nc1c(NC/C=C\COc2cc(CN3CCCCC3)ccn2)c(=O)c1=O	1.94% [at 13.5 µM] (inactive)	
O=S(=O)(O)c1ccc2cc(O)c(S(=O)(=O)O)cc2c1		inactive
COCCOCCOCCOCCOC		inactive
COCCOCCOCCOCCOCCO		inactive
CCCO		inactive
O=[N+]([O-])c1ccc(Oc2ccc([N+](=O)[O-])cc2)cc1		inactive
CC[N+](C)(C)c1cccc(O)c1		inactive
CCCCCCCN		inactive
CS(C)(=O)=O		inactive
O=c1[nH]c(=O)c2cn[nH]c2[nH]1		inactive
CCC(COC(=O)CCS)(COC(=O)CCS)COC(=O)CCS		inactive
CC(C)N=C(N)/N=C(\N)Nc1ccc(Cl)cc1		inactive
CC(C)(C)c1ccc(O)c(C(C)(C)C)c1		45.8 µM (active)
CCCCCCCC(=O)N(C)C		inactive
CCCCC(C)C(=O)O (stereo not drawn)		inactive
CCO[Si](CCCN=C=O)(OCC)OCC		inactive
CCCCCCCCO[C@@H]1O[C@H](CO)[C@@H](O)[C@H](O)[C@H]1O		inactive
Cc1ccc(N=Nc2c(O)ccc3ccccc23)c(C)c1		inactive
CCCOCCO		inactive
COc1ccc(N=[N+]([O-])c2ccc(OC)cc2)cc1		inactive

Structure (SMILES)	activity change, negative = cytotoxicity	Potency
Cc1cc(N)n(-c2ccccc2)n1		inactive
O=C1OC(=O)c2ccccc21		inactive
OC[C@H]1O[C@H](O[C@H]2O[C@H](CO)[C@@H](O)[C@H](O)[C@H]2O)[C@H](O)[C@@H](O)[C@@H]1O		inactive
CCSC(=O)N(CC)CC		inactive
CCCCC(=O)N(C)C		inactive
CC(=O)NC(Cc1ccccc1)C(=O)O (stereo not drawn)		inactive
C=C(C)C(=O)NCCC[N+](C)(C)C		inactive
CCCC(C)CCC(C)=O (stereo not drawn)		inactive
C/C=C/C(=O)C1=C(C)C=CCC1(C)C		inactive
NS(=O)(=O)c1ccccc1OC(F)(F)F		inactive
CC(=O)Oc1ccccc1C(=O)Nc1ncc([N+](=O)[O-])s1		41.6 µM (active) and inactive
C1CN(CCOCCN2CCOCC2)CCO1		inactive
CC(=O)CC/C=C(\C)CC/C=C(\C)CC/C=C(\C)CCC=C(C)C		inactive
C=CCOCC(O)CO (stereo not drawn)		inactive
CC(CCC(=O)O)C(=O)O (stereo not drawn)		inactive
CCOC(C)(C)C		inactive
O=Cc1cccc([N+](=O)[O-])c1		inactive
CC(C)CC(O)Cc1ccccc1 (stereo not drawn)		inactive
CC(=O)OCCN(CCOC(C)=O)c1ccc(N=Nc2ccc([N+](=O)[O-])cc2C#N)cc1		inactive

From PubChem BioAssay (Tox21)
